# Screening results from PubChem.
# This is a sample that favours compounds with a hit; in the whole collection about 2.4% have one here.
# ANO1 block: inhibitors of mouse TMEM16A calcium-activated chloride channel. HEK293 TMEM16A/YFP iodide influx fluorescence, ionomycin. 1.2% of 310,000 active. normalized B-score (activity score, 25-100; higher = stronger inhibition) at 10 µM;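 active means ratio plate-corrected score three or more library SD toward inhibition, starting fluorescence score within five deviations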;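 further: score derived from kinetic fluorescence span divided by baseline fluorescence per well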
# Target sequence (Q8BHY3 whole entry, looked up): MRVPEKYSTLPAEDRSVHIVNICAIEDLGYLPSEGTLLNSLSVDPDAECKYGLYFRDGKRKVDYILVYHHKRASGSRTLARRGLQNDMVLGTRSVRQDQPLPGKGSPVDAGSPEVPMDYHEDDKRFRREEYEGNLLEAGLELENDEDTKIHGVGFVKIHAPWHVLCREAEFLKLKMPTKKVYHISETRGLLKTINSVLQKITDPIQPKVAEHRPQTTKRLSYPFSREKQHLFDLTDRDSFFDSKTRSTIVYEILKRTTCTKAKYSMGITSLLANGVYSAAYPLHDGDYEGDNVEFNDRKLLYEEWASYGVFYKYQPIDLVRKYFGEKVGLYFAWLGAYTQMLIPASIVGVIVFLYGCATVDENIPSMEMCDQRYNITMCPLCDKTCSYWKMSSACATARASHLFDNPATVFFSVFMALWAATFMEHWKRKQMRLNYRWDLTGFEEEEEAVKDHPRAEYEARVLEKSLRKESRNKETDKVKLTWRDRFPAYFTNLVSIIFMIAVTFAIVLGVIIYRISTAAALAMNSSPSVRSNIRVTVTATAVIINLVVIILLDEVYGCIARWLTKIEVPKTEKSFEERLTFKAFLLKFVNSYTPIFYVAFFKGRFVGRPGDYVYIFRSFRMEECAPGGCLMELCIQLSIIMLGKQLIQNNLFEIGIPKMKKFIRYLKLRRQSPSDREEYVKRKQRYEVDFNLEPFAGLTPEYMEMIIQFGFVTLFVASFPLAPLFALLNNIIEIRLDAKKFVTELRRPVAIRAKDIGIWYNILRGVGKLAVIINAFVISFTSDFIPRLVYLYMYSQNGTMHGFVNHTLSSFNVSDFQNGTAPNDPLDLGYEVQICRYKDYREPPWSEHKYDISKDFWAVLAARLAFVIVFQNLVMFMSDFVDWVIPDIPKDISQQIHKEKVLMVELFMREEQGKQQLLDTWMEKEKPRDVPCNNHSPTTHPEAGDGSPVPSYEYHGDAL
# TMEM16A act: mouse TMEM16A channel activation, primary screen. Q8BHY3. HEK293 TMEM16A/YFP-H148Q/I152L, iodide quench fluorescence; active compounds read low. B-score at 10 µM. 0.3% of 340,000 active. AID 623877;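 active means fluorescence-ratio B-score plate-corrected deviation score at least 3 library SD below zero, with starting fluorescence score within 5 deviations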;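 further: channel opened by trigger with iodide after compound preincubation; score built on the fluorescence ratio of max minus min over baseline; more negative score means more quench and so TMEM16A activation or potentiation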
# CHT allo act: allosteric activators of human choline transporter CHT; B-score at 10 µM; CHT-expressing cells, membrane potential dye, choline EC20; active compounds read high; LV-AA mutant CHT in HEK293 cells; 0.49% of 310,000 active; Q9GZV3; AID 488977;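 active means initial fluorescence not abnormally high and integrated response B-score, plate-corrected, over 3 SD above library mean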
# CHT block: inhibitors of human choline transporter CHT; Q9GZV3; CHT-expressing cells, membrane potential dye, choline response; active compounds read low; B-score at 10 µM; 0.86% of 310,000 active; AID 488975;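 active means B-score over 3 SD under the library average, and starting fluorescence ratio not unusually high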;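 further: choline stimulus applied at its EC90 after an EC20 pre-addition; B-score computed on integrated fluorescence ratio after choline addition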
# CHT act confirm: confirmation of human choline transporter (CHT) activators; shares compounds with CHT allo act; CHT-expressing cells, membrane potential dye fluorescence (FDSS); % of choline EC20–EC90 response window; HEK293 expressing CHT LV-AA mutant; choline added at its EC20; activation, % at 10 µM; 91% of 2,500 active; AID 504833;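 active means primary screen active, with duplicate mean activation above negative control mean plus 3 SD, cut at about 11% in these data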
# HEK293 MP dye: activity in parental HEK293 cells lacking CHT; membrane potential dye fluorescence (FDSS); measured after EC20 choline addition; AID 623908; shares compounds with CHT allo act; ratio readout change at 10 µM, hits read low; 62% of 2,500 active;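 active means duplicate-averaged ratio beyond 3 SD from buffer wells, up or down, though filed actives are nearly all decreases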
# * = called active by the depositor; i = inactive; nt = no result shown; ! = not confirmed by another sample.
SMILES,ANO1 block,TMEM16A act,CHT allo act,CHT block,CHT act confirm,HEK293 MP dye
C=CCOC(=O)C1=C[C@@H](c2ccc(Br)cc2)[C@H](CCCO)[C@@H](OCC)O1,i,i,6.75*,i,24.9*,i
COc1ccc(CNC(=O)C(c2cccs2)N(Cc2ccco2)C(=O)Cc2cccs2)cc1 (stereo unspecified),i,i,6.6*,i,25.9*,i
COCCCNC(=O)/C(C#N)=C/c1c(N2CCN(C)CC2)nc2c(C)cccn2c1=O,i,i,6.86*,i,52.1*,-56*
Cn1c(SCc2ccccn2)nnc1-c1ccccc1,i,i,i,i,nt,nt
Cc1ccccc1N=C(NO)c1cccnc1,i,i,i,i,nt,nt
CCCC(CCC)C(=O)Nc1ccc2c(c1)N(C(=O)CN1CCN(C)CC1)c1ccccc1CC2,i,i,6.7*,i,29.3*,i
Cc1c(O)ccc2c(CN3CCN(CCO)CC3)cc(=O)oc12,i,i,17.4*,i,65.6*,-70.3*
COc1cc(NCCCC(C)N)c2ncccc2c1 (stereo unspecified),nt,i,nt,nt,nt,nt
CCc1nn(C(CC)C(=O)NCCCc2ccccc2)c(=O)c2cc3occc3n12 (stereo unspecified),i,i,i,i,nt,nt
CCCC(c1nnnn1Cc1ccc(F)cc1)N1CCN(C2CCCCC2)CC1 (stereo unspecified),i,i,10.2*,i,36.4*,i
CCOC(=O)c1cnc2c(C(F)(F)F)cccc2c1NCCCN1CCOCC1,i,i,i,i,43.2*,-67.2*
COc1ccc(-c2nnc3ccc(SCC(N)=O)nn23)cc1OC,i,i,i,i,31.0*,-30.6*
COc1ccccc1C(=O)OCCc1ccccc1,nt,i,nt,nt,nt,nt
O=C(Cn1nnc2ccccc21)OCC(=O)c1ccc(Cl)cc1,i,nt,i,i,nt,nt
CCC/C(C#CCCN1C(=O)c2ccccc2C1=O)=C1/c2ccccc2C(=O)N1c1ccccc1,nt,i,nt,nt,nt,nt
CCn1c(-c2ccco2)n[nH]c1=S,i,i,i,i,nt,nt
CCOC(=O)c1ccc(NC(=O)c2ccccc2[N+](=O)[O-])cc1,i,i,i,i,nt,nt
O=C(NC(=O)c1ccc(F)cc1F)Nc1ccc(Cl)cc1,i,i,i,i,nt,nt
Cc1ccc(-c2csc(NC(=O)/C=C/c3ccco3)c2C(=O)O)cc1,i,i,i,i,nt,nt
COc1ccc(C(=O)Nc2ccc(Cn3ccnc3)cc2)cc1OC,i,i,i,i,nt,nt
CCn1c(-c2ccccc2Cl)nn(CC(=O)Nc2ccc(OC)cc2)c1=S,i,i,i,i,nt,nt
COc1ccc(CCC(=O)Nc2ccc(Cl)c(S(=O)(=O)N3CCCC3)c2)cc1,i,i,i,i,nt,nt
Cc1c(OC(C)C(=O)NC2CC(C)(C)NC(C)(C)C2)ccc2c3c(c(=O)oc12)CCC3 (stereo unspecified),i,i,6.71*,i,42.8*,-52.2*
COc1cc2nc(N3CCN(C(=O)C4CCCO4)CC3)nc(N)c2cc1OC (stereo unspecified),i,i,8.31*!,i,42.6*,-27.6*
CCc1cc2c(CN3CCN(C)CC3)cc(=O)oc2cc1O,i,i,i,i,nt,nt
SMILES,ANO1 block,TMEM16A act,CHT allo act,CHT block,CHT act confirm,HEK293 MP dye
COc1ccc(CN2CCN(CCC(C)C)C(CCO)C2)cc1Cn1cccn1 (stereo unspecified),i,i,i,i,nt,nt
CNC(=O)/C(C#N)=C/c1c(N2CCCCCC2)nc2ccccn2c1=O,i,i,6.44*,i,-2.4,-36*
Cc1ccc(S(=O)(=O)N2CCN(c3ccc([N+](=O)[O-])cn3)CC2)cc1,i,i,i,i,nt,nt
O=C(NCc1ccc2c(c1)OCO2)c1cc([N+](=O)[O-])ccc1N1CCCCC1,i,i,9.18*,i,51.1*,i
CC(=O)c1ccc(NC(=O)c2ccn(C(=O)OCC(C)C)n2)cc1,i,i,i,i,17.6*,-35.7*
O=C(NC1CCCCC1)C(c1cccs1)N(Cc1cccs1)C(=O)c1ccco1 (stereo unspecified),i,i,i,i,29.1*,i
O=C(CNC(=O)c1cccs1)c1ccc(Br)cc1,i,i,i,i,nt,nt
O=C(CCCc1ccccc1)Nc1ccnn1C1CCN(Cc2ccccc2)CC1,i,i,i,i,nt,nt
CN(C)c1ccc(-c2n(C)c3ccccc3[n+]2C)cc1,i,i,8.29*,i,63.7*,-50.6*
O=C(O)C(O)c1ccccc1 (stereo unspecified),i,i,i,i,nt,nt
CN1CCN(c2nc3c(c(=O)n(C)c(=O)n3C)n2CCSc2nnnn2-c2ccccc2)CC1,i,i,7.25*,i,52.4*,-71*
N#Cc1ccc(-c2cn3c(n2)SCC3)cc1,i,i,i,i,nt,nt
Cn1c(C(=O)NC2CC2)cc2c(=O)n(C)c3ccccc3c21,i,i,i,i,36.3*,-29.6*
Cc1cccc(N2CCN(C(=O)c3ccc4c(c3)OCCO4)CC2C)c1 (stereo unspecified),i,i,i,i,nt,nt
C=CC[n+]1c(-c2ccc(Cl)cc2Cl)csc1Nc1c(C)n(C)n(-c2ccccc2)c1=O,i,i,8.4*,i,5.0,i
N#Cc1c(=O)c2nc(NCc3ccccc3)ncc2n2ccccc12,i,i,i,i,24.2*,-39.9*
CC(=O)N1c2c(cc(Br)cc2S(=O)(=O)NCc2cccnc2)CC1C (stereo unspecified),i,i,i,i,nt,nt
O=C(N/N=C/c1ccc2cccnc2c1)c1ccco1,i,i,i,i,36.6*,i
O=[N+]([O-])c1ccc(C2=CSC3=NCCN23)cc1,i,i,7.39*,i,43.4*,-60.8*
Cc1cc(C)nc(/N=C(\N)N2CCCCC2)n1,i,i,6.89*,i,52.0*,-41.1*
CN(C)S(=O)(=O)N(CC(=O)NCCSCc1ccc(Cl)cc1)c1ccccc1,i,i,8*,i,0.9,i
CCOC(=O)c1ccccc1NC(=O)COc1coc(CN2CCc3ccccc32)cc1=O,i,i,i,i,25.9*,i
Cc1ccccc1Nc1c(-c2ccc(N3CCOCC3)cc2)nc2ncccn12,i,i,i,i,24.8*,-53.1*
COc1ccccc1-n1cnnc1SCC(=O)c1c[nH]c2ccccc12,i,i,i,i,nt,nt
